# Like-named read-outs stand apart in the source and are kept apart here.
# Legend:
# Parameters in all cases: species or system human, MV4-11 + K-562 + COLO205 + SK-N-BE2 + OVCAR-8
# ABL1 = conditions: read-out: apparent Kd, compound concentrations: 100 nM and 1000 nM (sheet 'Samples'), n = 1
# ABL2 = conditions: read-out: apparent Kd, compound concentrations: 100 nM and 1000 nM (sheet 'Samples'), n = 1
# BCR = conditions: read-out: apparent Kd, compound concentrations: 100 nM and 1000 nM (sheet 'Samples'), n = 1
# EGFR = conditions: read-out: apparent Kd; compound concentrations: 100 nM and 1000 nM (sheet 'Samples'), CATDS: 1.4688482058743299E-2; n = 1
# FRK = conditions: read-out: apparent Kd, compound concentrations: 100 nM and 1000 nM (sheet 'Samples'), n = 1
# FYN = conditions: read-out: apparent Kd, compound concentrations: 100 nM and 1000 nM (sheet 'Samples'), n = 1
# GAK = conditions: read-out: apparent Kd, compound concentrations: 100 nM and 1000 nM (sheet 'Samples'), n = 1
# HCK = conditions: read-out: apparent Kd, compound concentrations: 100 nM and 1000 nM (sheet 'Samples'), n = 1
# LCK = conditions: read-out: apparent Kd, compound concentrations: 100 nM and 1000 nM (sheet 'Samples'), n = 1
# LYN = conditions: read-out: apparent Kd, compound concentrations: 100 nM and 1000 nM (sheet 'Samples'), n = 1
# RET = conditions: read-out: apparent Kd, compound concentrations: 100 nM and 1000 nM (sheet 'Samples'), n = 1
# RIPK2 = conditions: read-out: apparent Kd, compound concentrations: 100 nM and 1000 nM (sheet 'Samples'), n = 1
# RIPK3 = conditions: read-out: apparent Kd, compound concentrations: 100 nM and 1000 nM (sheet 'Samples'), n = 1
# YES1 = conditions: read-out: apparent Kd, compound concentrations: 100 nM and 1000 nM (sheet 'Samples'), n = 1
# CLK1 = conditions: read-out: apparent Kd; compound concentrations: 100 nM and 1000 nM (sheet 'Samples'), CATDS: 1.75413407111282E-2; n = 1
# PTK6 = conditions: read-out: apparent Kd, compound concentrations: 100 nM and 1000 nM (sheet 'Samples'), n = 1
smiles,measurement,setting,value
CC(C)c1nc(-c2cccc(NS(=O)(=O)c3c(F)cccc3F)c2)c(-c2ccnc(Nc3ccc(N4CCOCC4)nc3)n2)s1.Cl [GSK1723980B],potency estimated from few doses,ABL1; CATDS: 2.44032415333994E-2,301 nM
same,potency estimated from few doses,ABL2; CATDS: 5.9392404533495001E-2,61.3 nM
same,potency estimated from few doses,BCR; CATDS: 2.01356126413582E-2,494 nM
same,potency estimated from few doses,EGFR,1660 nM
same,potency estimated from few doses,FRK; CATDS: 1.9563018152501301E-2,538 nM
same,potency estimated from few doses,FYN; CATDS: 2.5454703773251201E-2,273 nM
same,potency estimated from few doses,GAK; CATDS: 7.7994003352353694E-2,41.9 nM
same,potency estimated from few doses,HCK; CATDS: 2.2853369268103E-2,353 nM
same,potency estimated from few doses,LCK; CATDS: 3.2406283014168501E-2,166 nM
same,potency estimated from few doses,LYN; CATDS: 2.8217143003072001E-2,219 nM
same,potency estimated from few doses,RET; CATDS: 3.0852467961072601E-2,183 nM
same,potency estimated from few doses,RIPK2; CATDS: 1.9945459179113199E-2,508 nM
same,potency estimated from few doses,RIPK3; CATDS: 1.9089551984729902E-2,580 nM
same,potency estimated from few doses,YES1; CATDS: 2.9075172405301501E-2,206 nM
CC(C)c1nc(-c2cccc(NS(=O)(=O)c3c(F)cccc3F)c2F)c(-c2ccnc(Nc3ccc(N4CCOCC4)nc3)n2)s1 [GSK2008607A],potency estimated from few doses,ABL1; CATDS: 2.52520437406713E-2,706 nM
same,potency estimated from few doses,ABL2; CATDS: 7.58086527625733E-2,101 nM
same,potency estimated from few doses,BCR; CATDS: 3.4777380085243399E-2,355 nM
same,potency estimated from few doses,FYN; CATDS: 2.15624347754024E-2,1090 nM
same,potency estimated from few doses,GAK; CATDS: 3.3626459583734003E-2,378 nM
same,potency estimated from few doses,HCK; CATDS: 2.4637154538395101E-2,751 nM
same,potency estimated from few doses,LCK; CATDS: 4.60457501367081E-2,215 nM
same,potency estimated from few doses,LYN; CATDS: 2.5134529621639101E-2,715 nM
same,potency estimated from few doses,RET; CATDS: 4.3035202568940403E-2,241 nM
same,potency estimated from few doses,YES1; CATDS: 2.6088425735390001E-2,653 nM
CN(C)Cc1ccc(-c2ccc3c(Nc4ccc(Oc5ccccn5)cc4)ccnc3c2)o1 [GW567148X],potency estimated from few doses,ABL1; CATDS: 2.6696820742308999E-2,474 nM
same,potency estimated from few doses,ABL2; CATDS: 2.2474655179730001E-2,716 nM
same,potency estimated from few doses,BCR; CATDS: 2.3050499166144999E-2,671 nM
same,potency estimated from few doses,CLK1,1550 nM
same,potency estimated from few doses,FRK; CATDS: 2.1087873700944799E-2,850 nM
same,potency estimated from few doses,FYN; CATDS: 2.9409133210556101E-2,385 nM
same,potency estimated from few doses,GAK; CATDS: 2.37556853543167E-2,622 nM
same,potency estimated from few doses,HCK; CATDS: 0.14804740289448201,30.7 nM
same,potency estimated from few doses,LCK; CATDS: 3.1046843535100802E-2,345 nM
same,potency estimated from few doses,LYN; CATDS: 2.6094910864106001E-2,499 nM
same,potency estimated from few doses,PTK6; CATDS: 5.2806540733476098E-2,134 nM
same,potency estimated from few doses,RIPK2; CATDS: 9.2431358445575804E-2,57.7 nM
same,potency estimated from few doses,RIPK3; CATDS: 2.29584105489756E-2,678 nM
same,potency estimated from few doses,YES1; CATDS: 6.4400674253028201E-2,97.8 nM
Cc1ccc(O)cc1Nc1ccnc2ccc(C(C)(C)C)cc12 [GW856805X],potency estimated from few doses,ABL1; CATDS: 2.7380804690978401E-2,1400 nM
same,potency estimated from few doses,ABL2; CATDS: 3.3299960088100697E-2,317 nM
same,potency estimated from few doses,BCR; CATDS: 4.5684736172067801E-2,79.1 nM
same,potency estimated from few doses,FRK; CATDS: 5.5452484233419301E-2,44.2 nM
same,potency estimated from few doses,FYN; CATDS: 4.6328072424656697E-2,75.5 nM
same,potency estimated from few doses,GAK; CATDS: 4.7417196878279499E-2,70 nM
same,potency estimated from few doses,PTK6; CATDS: 2.9493928233546299E-2,718 nM
same,potency estimated from few doses,RET; CATDS: 4.15605904174959E-2,111 nM
same,potency estimated from few doses,RIPK2; CATDS: 0.10546216310876699,11.1 nM
same,potency estimated from few doses,RIPK3; CATDS: 3.0648006837875299E-2,540 nM

# Source: paper PMC11062922 (Nature Chemical Biology, 2023)
